Data published in the supplement of paper PMC10849652.
About 7,900 targets were measured; listed, in parts, are those with a hit and a random draw of the rest. About 0.6% of all pairs of compound and target were hits. Unmarked numbers belong to inactive results.

What follows are targets tested with Cc1ccc(NC(=O)c2ccc(CN3CC[C@H](N(C)C)C3)c(C(F)(F)F)c2)cc1Nc1nccc(-c2cncnc2)n1 [bafetinib] (assay: log2 fold change, soluble protein after heating vs DMSO (PISA); higher = thermal stabilisation; K562 cells, 10 uM, 30 min; active = over 0.2 and 3.5 SD of the protein, either way, in both replicates (recomputed)).
Procedure, shortened: (§1)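 K562 cells (2×10^6 cells/mL) were treated with 10 μM compound for 30 min, and aliquots were heated for 3 min over 48°C-58°C. Pooled aliquots were extracted in PBS with 0.5% NP-40 at 4°C, and the supernatant after 21,000xg for 90 min was measured by TMTpro 16plex LC-MS/MS with channel sums equalised. Reported thermal stability, relative to control samples and from duplicates, is a log2 fold change.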

Chain of UniProt Q14004 (Q14004 whole entry, looked up): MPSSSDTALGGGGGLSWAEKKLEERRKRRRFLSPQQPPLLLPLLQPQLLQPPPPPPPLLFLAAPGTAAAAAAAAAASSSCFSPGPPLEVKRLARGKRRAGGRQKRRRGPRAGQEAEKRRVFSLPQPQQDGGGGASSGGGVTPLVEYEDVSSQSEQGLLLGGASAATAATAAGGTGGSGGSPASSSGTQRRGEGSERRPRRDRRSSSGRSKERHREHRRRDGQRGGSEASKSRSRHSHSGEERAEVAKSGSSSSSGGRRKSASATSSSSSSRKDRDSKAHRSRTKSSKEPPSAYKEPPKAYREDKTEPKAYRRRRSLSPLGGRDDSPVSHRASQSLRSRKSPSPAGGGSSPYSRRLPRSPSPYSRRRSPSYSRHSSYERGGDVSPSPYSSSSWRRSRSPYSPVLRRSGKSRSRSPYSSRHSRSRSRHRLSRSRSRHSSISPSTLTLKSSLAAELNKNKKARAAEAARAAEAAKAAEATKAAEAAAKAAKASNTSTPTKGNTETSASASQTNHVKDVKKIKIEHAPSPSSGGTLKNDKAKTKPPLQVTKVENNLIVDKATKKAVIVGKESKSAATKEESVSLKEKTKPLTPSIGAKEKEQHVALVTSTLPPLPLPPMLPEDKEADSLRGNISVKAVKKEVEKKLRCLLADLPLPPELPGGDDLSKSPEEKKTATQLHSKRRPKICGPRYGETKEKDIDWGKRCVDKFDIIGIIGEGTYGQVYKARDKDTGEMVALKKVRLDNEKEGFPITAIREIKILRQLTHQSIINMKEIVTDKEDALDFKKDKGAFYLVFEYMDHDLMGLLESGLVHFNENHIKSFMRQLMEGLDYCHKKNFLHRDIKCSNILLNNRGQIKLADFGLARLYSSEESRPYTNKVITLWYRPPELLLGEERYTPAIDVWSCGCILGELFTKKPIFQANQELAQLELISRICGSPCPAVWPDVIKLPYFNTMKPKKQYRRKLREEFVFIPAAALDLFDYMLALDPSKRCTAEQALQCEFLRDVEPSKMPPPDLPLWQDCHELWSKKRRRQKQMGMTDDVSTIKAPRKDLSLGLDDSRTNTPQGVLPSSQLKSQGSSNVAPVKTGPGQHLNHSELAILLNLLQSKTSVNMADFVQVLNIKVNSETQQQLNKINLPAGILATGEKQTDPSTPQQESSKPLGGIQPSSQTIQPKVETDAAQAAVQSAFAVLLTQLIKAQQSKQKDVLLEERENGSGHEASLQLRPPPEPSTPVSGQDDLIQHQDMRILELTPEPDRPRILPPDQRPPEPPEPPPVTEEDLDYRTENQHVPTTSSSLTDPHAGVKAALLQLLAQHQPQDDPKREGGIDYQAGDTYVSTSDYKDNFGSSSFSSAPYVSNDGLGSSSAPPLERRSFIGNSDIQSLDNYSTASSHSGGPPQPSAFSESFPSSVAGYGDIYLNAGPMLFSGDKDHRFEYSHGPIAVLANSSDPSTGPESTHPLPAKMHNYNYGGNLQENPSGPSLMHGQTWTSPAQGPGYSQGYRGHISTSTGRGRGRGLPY
Chain of UniProt Q12996 (Q12996 whole entry, looked up): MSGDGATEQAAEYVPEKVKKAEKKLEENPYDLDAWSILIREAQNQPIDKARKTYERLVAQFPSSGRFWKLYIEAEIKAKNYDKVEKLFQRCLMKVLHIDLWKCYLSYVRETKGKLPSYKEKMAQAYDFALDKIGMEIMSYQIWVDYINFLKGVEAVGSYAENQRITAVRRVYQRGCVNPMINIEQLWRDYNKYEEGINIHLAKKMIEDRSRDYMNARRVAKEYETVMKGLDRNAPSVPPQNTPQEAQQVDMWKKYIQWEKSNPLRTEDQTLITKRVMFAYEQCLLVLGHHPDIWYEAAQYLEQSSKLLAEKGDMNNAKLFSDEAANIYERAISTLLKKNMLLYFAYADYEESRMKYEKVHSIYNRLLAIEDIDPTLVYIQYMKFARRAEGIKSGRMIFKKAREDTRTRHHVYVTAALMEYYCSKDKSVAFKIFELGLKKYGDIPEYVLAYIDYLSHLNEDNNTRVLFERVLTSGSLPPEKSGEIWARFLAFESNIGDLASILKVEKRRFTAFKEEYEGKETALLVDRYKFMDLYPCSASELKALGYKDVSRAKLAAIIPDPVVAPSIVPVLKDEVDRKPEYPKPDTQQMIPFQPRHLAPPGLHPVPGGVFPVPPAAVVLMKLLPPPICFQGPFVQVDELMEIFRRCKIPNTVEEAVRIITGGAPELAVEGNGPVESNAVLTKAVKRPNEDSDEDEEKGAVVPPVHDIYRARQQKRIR
Chain of UniProt Q86X83 (Q86X83 whole entry, looked up): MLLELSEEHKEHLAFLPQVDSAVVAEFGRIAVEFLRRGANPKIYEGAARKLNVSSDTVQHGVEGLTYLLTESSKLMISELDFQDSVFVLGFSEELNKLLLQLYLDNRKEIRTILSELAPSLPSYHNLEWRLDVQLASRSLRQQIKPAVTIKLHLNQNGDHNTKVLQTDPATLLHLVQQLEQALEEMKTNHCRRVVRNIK
Chain of UniProt P35790 (P35790 whole entry, looked up): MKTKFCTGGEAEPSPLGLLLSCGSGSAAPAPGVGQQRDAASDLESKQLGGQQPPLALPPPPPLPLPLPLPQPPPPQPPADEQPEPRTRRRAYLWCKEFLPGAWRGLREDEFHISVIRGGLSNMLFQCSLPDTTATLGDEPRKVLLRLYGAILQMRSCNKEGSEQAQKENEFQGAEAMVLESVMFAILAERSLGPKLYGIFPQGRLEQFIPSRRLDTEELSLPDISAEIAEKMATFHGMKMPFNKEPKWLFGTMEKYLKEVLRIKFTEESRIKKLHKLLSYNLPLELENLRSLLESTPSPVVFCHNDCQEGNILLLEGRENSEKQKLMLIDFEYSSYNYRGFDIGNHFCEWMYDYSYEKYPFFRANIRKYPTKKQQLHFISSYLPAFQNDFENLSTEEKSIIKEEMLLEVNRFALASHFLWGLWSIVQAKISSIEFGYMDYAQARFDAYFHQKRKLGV
Chain of UniProt Q8IWX8 (Q8IWX8 whole entry, looked up): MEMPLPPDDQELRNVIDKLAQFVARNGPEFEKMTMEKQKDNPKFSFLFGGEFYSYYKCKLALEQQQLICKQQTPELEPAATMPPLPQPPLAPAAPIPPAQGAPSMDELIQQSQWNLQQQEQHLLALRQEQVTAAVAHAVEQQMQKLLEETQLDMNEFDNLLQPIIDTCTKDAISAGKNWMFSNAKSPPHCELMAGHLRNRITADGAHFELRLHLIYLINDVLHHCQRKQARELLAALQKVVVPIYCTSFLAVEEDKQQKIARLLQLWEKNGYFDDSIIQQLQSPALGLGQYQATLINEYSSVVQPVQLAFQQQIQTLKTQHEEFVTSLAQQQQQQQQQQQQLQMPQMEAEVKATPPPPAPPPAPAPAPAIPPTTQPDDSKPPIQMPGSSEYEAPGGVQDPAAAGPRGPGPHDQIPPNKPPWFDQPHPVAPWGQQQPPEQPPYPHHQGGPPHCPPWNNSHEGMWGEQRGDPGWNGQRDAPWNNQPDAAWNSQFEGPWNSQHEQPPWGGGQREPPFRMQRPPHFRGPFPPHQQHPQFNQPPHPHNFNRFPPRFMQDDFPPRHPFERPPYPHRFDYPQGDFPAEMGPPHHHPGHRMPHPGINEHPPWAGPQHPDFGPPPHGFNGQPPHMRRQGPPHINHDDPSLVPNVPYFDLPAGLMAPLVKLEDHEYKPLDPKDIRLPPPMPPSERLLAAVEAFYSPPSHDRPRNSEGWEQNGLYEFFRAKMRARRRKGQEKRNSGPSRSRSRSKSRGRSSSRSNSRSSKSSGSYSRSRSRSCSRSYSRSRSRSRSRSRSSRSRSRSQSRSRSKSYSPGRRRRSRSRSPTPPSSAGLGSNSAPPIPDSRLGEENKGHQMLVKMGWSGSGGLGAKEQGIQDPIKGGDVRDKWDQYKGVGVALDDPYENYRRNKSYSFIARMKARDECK
Chain of UniProt Q16630 (Q16630 whole entry, looked up): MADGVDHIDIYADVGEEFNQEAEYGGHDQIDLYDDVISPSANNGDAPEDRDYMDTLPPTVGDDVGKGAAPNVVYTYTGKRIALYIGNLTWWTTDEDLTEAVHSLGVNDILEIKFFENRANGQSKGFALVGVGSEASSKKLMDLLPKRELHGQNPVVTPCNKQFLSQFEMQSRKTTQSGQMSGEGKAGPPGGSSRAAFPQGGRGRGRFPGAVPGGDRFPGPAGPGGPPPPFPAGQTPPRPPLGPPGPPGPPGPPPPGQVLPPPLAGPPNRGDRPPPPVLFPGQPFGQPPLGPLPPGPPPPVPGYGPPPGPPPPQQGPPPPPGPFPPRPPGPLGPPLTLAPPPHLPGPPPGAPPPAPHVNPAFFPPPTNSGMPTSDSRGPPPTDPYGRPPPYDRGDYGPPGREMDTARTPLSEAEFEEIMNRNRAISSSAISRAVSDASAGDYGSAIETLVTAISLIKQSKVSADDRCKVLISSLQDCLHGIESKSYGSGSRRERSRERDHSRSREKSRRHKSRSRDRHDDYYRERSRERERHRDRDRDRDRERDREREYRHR
Chain of UniProt Q8NHZ8 (Q8NHZ8 whole entry, looked up): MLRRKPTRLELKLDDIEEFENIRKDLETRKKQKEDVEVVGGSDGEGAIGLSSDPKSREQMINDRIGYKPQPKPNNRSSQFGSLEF
Chain of UniProt P08174 (P08174 whole entry, looked up): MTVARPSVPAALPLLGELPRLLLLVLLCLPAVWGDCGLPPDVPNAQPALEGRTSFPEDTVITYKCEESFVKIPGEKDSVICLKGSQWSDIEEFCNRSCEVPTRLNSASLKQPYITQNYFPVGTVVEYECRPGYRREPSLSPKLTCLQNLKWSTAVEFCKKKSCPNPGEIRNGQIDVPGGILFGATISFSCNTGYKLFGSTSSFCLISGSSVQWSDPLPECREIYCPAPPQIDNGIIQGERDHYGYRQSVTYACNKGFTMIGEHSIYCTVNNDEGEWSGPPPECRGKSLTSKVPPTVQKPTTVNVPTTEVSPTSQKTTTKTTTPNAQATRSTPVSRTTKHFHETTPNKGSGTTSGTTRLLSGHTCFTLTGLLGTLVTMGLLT
Chain of UniProt P83916 (P83916 whole entry, looked up): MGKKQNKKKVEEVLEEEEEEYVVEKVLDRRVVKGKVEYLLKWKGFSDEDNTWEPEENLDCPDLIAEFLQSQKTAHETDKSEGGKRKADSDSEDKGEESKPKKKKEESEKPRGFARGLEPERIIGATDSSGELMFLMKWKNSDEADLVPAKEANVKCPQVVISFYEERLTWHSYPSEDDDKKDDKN

Target	log2 fold change
COPS3 (UniProt Q9UNS2)	-0.05
CHERP (UniProt Q8IWX8)	0.057
CPSF6 isoform 2 (UniProt Q16630)	0.079
CDK13 (UniProt Q14004)	0.092
COMMD2 (UniProt Q86X83)	0.162
CDC26 (UniProt Q8NHZ8)	-0.034
CLCN3 isoform 2 (UniProt P51790)	-0.044
CAMKK2 (UniProt Q96RR4)	0.04
CHKA (UniProt P35790)	0.123
CSTF3 (UniProt Q12996)	-0.004
CD55 isoform 7 (UniProt P08174)	0.168
CSNK2A1 (UniProt P68400)	-0.02
CIT isoform 4 (UniProt O14578)	-0.01

These targets were tested with Cc1cccc(CC(=O)N2CCc3c2ccc(-c2cn(C)c4ncnc(N)c24)c3F)n1 in the same assay as above.
Procedure, shortened: as §1

Target	log2 fold change
CNDP2 (UniProt Q96KP4)	0.006
CSNK1A1 (UniProt P48729)	-0.156
CNTN4 (UniProt Q8IWV2)	0.008
CRLF3 (UniProt Q8IUI8)	-0.045
CDC123 (UniProt O75794)	-0.013
CPT1A (UniProt P50416)	0.006
CERS2 (UniProt Q96G23)	0.064
COQ7 (UniProt Q99807)	-0.062
CELF2 isoform 3 (UniProt O95319)	-0.005
COPS8 (UniProt Q99627)	0.025
CBX1 (UniProt P83916)	-0.025
CDK5RAP3 isoform 4 (UniProt Q96JB5)	0.122
CD53 (UniProt P19397)	-0.418 (active)
CCNK isoform 4 (UniProt O75909)	-0.021
COPS4 (UniProt Q9BT78)	0
COASY isoform 2 (UniProt Q13057)	0.089
CDKN2AIP (UniProt Q9NXV6)	0.021
CDK6 (UniProt Q00534)	-0.002

Target	log2 fold change
CHCHD1 (UniProt Q96BP2)	0.081
CLUH (UniProt O75153)	0.045
CALCOCO2 isoform 4 (UniProt Q13137)	-0.061
COMT (UniProt P21964)	-0.019
COPS3 (UniProt Q9UNS2)	-0.027
CHERP (UniProt Q8IWX8)	0.092
CPSF6 isoform 2 (UniProt Q16630)	-0.136
CDK13 (UniProt Q14004)	-0.018
COMMD2 (UniProt Q86X83)	-0.066
CDC26 (UniProt Q8NHZ8)	0.162
CLCN3 isoform 2 (UniProt P51790)	0.076
CAMKK2 (UniProt Q96RR4)	-0.144
CHKA (UniProt P35790)	-0.023
CSTF3 (UniProt Q12996)	0.044
CD55 isoform 7 (UniProt P08174)	-0.06
CSNK2A1 (UniProt P68400)	-0.073
CIT isoform 4 (UniProt O14578)	0.07

The targets below were run with Cc1cn(-c2cc(NC(=O)c3ccc(C)c(Nc4nccc(-c5cccnc5)n4)c3)cc(C(F)(F)F)c2)cn1 [nilotinib] in the same assay as above.
Procedure, shortened: as §1

Target	log2 fold change
CNDP2 (UniProt Q96KP4)	0.045
CSNK1A1 (UniProt P48729)	-0.106
CNTN4 (UniProt Q8IWV2)	0.06
CRLF3 (UniProt Q8IUI8)	-0.043
CDC123 (UniProt O75794)	-0.084
CPT1A (UniProt P50416)	0.058
CERS2 (UniProt Q96G23)	-0.128
COQ7 (UniProt Q99807)	0.006
CELF2 isoform 3 (UniProt O95319)	-0.001
COPS8 (UniProt Q99627)	0.018
CBX1 (UniProt P83916)	0.141
CDK5RAP3 isoform 4 (UniProt Q96JB5)	-0.094
CD53 (UniProt P19397)	0.069
CCNK isoform 4 (UniProt O75909)	0.045
COPS4 (UniProt Q9BT78)	0
COASY isoform 2 (UniProt Q13057)	-0.19
CDKN2AIP (UniProt Q9NXV6)	-0.021
CDK6 (UniProt Q00534)	-0.021

Target	log2 fold change
CHCHD1 (UniProt Q96BP2)	-0.007
CLUH (UniProt O75153)	0.191
CALCOCO2 isoform 4 (UniProt Q13137)	-0.039
COMT (UniProt P21964)	0.01
COPS3 (UniProt Q9UNS2)	0.006
CHERP (UniProt Q8IWX8)	-0.13
CPSF6 isoform 2 (UniProt Q16630)	0.06
CDK13 (UniProt Q14004)	-0.024
COMMD2 (UniProt Q86X83)	-0.132
CDC26 (UniProt Q8NHZ8)	-0.011
CLCN3 isoform 2 (UniProt P51790)	-0.016
CAMKK2 (UniProt Q96RR4)	-0.008
CHKA (UniProt P35790)	0.178
CSTF3 (UniProt Q12996)	-0.044
CD55 isoform 7 (UniProt P08174)	0.086
CSNK2A1 (UniProt P68400)	0.032
CIT isoform 4 (UniProt O14578)	-0.049
